Measurements reported in PubChem BioAssay (NCATS).
Results filed as inconclusive are left out. Calls of active or inactive are those of the source. The call rests on the fitted dose curve; in most records, active means well fitted inhibition curve with a large enough effect; inconclusive means small, poorly fitted or top-dose-only effect; inactive means flat fitted curve, though single readings scatter.

Experiments:
Experiment in all cases: qHTS profiling for inhibitors of Plasmodium falciparum proliferation (AID 504749); further: nearly all actives have a fitted effect of over 60% in size
Conditions in all cases: P. falciparum in erythrocytes, SYBR Green DNA, 72 h; series mostly up to 28.7 µM
[1] = test system: CP256
Method in brief: (§1)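 P. falciparum-infected erythrocytes (0.3% parasitemia, 2.5% hematocrit) incubated with compound 72 h at 37 C, 5% CO2. Parasite DNA detected by SYBR Green after lysis, overnight at room temperature; normalised to 0.29 uM artemisinin and DMSO.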

[2] = test system: CP260
Method in brief: as §1

[3] = test system: CP262
Method in brief: as §1

[4] = test system: CP266
Method in brief: as §1

[5] = test system: CP268
Method in brief: as §1

[6] = test system: CP269
Method in brief: as §1

[7] = test system: CP286
Method in brief: as §1

[8] = test system: CP291
Method in brief: as §1

[9] = test system: CP297
Method in brief: as §1

[10] = test system: CP305
Method in brief: as §1

[11] = test system: CP315
Method in brief: as §1

[12] = test system: CP325
Method in brief: as §1

[13] = test system: CP329
Method in brief: as §1

[14] = test system: CP335
Method in brief: as §1

[15] = test system: DFO2036
Method in brief: as §1

[16] = test system: DIV30
Method in brief: as §1

[17] = test system: Dd2
Method in brief: as §1

[18] = test system: CP265
Method in brief: as §1

[19] = test system: DIV14
Method in brief: as §1

[20] = test system: DIV17
Method in brief: as §1

Measured: Potency
Potency means the concentration at half of the fitted maximal effect.

CC(=O)OCC(=O)[C@@]1(OC(C)=O)[C@@H](C)C[C@H]2[C@@H]3C[C@H](F)C4=CC(=O)C=C[C@]4(C)[C@@]3(F)[C@@H](O)C[C@@]21C
not listed: [18] | [19] | [20]
inactive: all other assays above

CCN(CC)CCNC(=O)COc1ccc(Cl)cc1
active: [17] 12.6 µM
not listed: [2] | [7] | [9] | [15] | [18] | [19] | [20]
inactive: all other assays above

Cc1cccc(C)c1NC(=O)CN1CCN(CCCC(c2ccc(F)cc2)c2ccc(F)cc2)CC1
not listed: [3] | [6] | [9] | [14] | [16] | [17] | [19] | [20]
inactive: all other assays above

Cc1ccc(C(=O)C(C)CN2CCCCC2)cc1 (stereo unspecified)
active: [18] 10 µM
not listed: [2] | [6] | [14] | [16] | [20]
inactive: all other assays above

CC(=O)c1ccc2c(c1)N(CCCN1CCC(CCO)CC1)c1ccccc1S2
not listed: [2] | [7] | [14] | [17] | [19] | [20]
inactive: all other assays above

CC(C)(C)CC(C)(C)c1ccc(O)c(Cc2ccc(Cl)cc2Cl)c1
active: [1] 3.55 µM | [2] 2 µM | [18] 3.16 µM | [4] 4.78 µM | [5] 0.757 µM | [6] 1.51 µM | [7] 2.51 µM | [8] 3.38 µM | [9] 1.69 µM | [11] 3.79 µM | [12] 3.79 µM | [13] 4.78 µM | [14] 1.51 µM | [15] 2 µM | [19] 0.601 µM | [20] 1.07 µM | [16] 1.51 µM | [17] 1.58 µM

CN1CCC(=C2c3ccccc3Sc3ccccc32)CC1
active: [1] 11.2 µM | [2] 8.91 µM | [18] 7.08 µM | [6] 13.5 µM | [7] 11.2 µM | [8] 9.53 µM | [9] 8.49 µM | [14] 12 µM | [15] 10 µM | [19] 7.57 µM | [20] 12 µM | [16] 9.53 µM | [17] 4.47 µM

CCOc1ccc2nc3cc(N)ccc3c(N)c2c1
active: [1] 4.47 µM | [2] 3.98 µM | [18] 11.2 µM | [5] 15.1 µM | [6] 9.53 µM | [7] 1.41 µM | [8] 12 µM | [9] 15.1 µM | [10] 9.53 µM | [11] 4.26 µM | [13] 15.1 µM | [14] 6.01 µM | [15] 5.62 µM | [19] 7.57 µM | [20] 15.1 µM | [17] 2.51 µM

Oc1ccc(Cl)c2cccnc12
not listed: [2] | [3] | [7] | [14] | [17]
inactive: all other assays above

CCCN1CCCC[C@H]1C(=O)Nc1c(C)cccc1C
inactive: [1] | [2] | [3] | [4] | [6] | [7] | [8] | [11] | [13] | [15] | [16]

COc1cc2c(cc1OC)C(=O)C(CC1CCN(Cc3ccccc3)CC1)C2 (stereo unspecified)
active: [19] 10.7 µM | [17] 8.91 µM
not listed: [18] | [20]
inactive: all other assays above

O=C(Nc1ccc(Oc2ccc(Cl)cc2)c(Cl)c1)c1cc(I)cc(I)c1O
not listed: [2] | [18]
inactive: all other assays above

CC(=O)Oc1ccc(C(=C2CCCCC2)c2ccc(OC(C)=O)cc2)cc1
not listed: [2]
inactive: all other assays above

CCCCCCC[N+](CC)(CC)CCCCc1ccc(Cl)cc1
active: [1] 2.24 µM | [2] 2.24 µM | [18] 2.82 µM | [4] 2.56 µM | [5] 2.56 µM | [6] 1.61 µM | [7] 1.12 µM | [8] 1.81 µM | [9] 2.03 µM | [10] 0.572 µM | [11] 2.28 µM | [12] 2.28 µM | [13] 1.81 µM | [14] 1.81 µM | [15] 1.78 µM | [19] 0.809 µM | [20] 0.809 µM | [16] 2.28 µM | [17] 2 µM

CN1CCC[C@@H]1c1cccnc1
not listed: [3] | [19]
inactive: all other assays above

CC(C)(C)CC(C)(C)c1ccc(OCCOCC[N+](C)(C)Cc2ccccc2)cc1
active: [1] 4.47 µM | [2] 1.41 µM | [18] 4.47 µM | [4] 4.26 µM | [5] 4.26 µM | [6] 3.79 µM | [7] 2.24 µM | [8] 4.78 µM | [9] 4.26 µM | [10] 4.78 µM | [11] 4.78 µM | [12] 4.78 µM | [13] 4.78 µM | [14] 1.51 µM | [15] 3.98 µM | [19] 3.38 µM | [20] 4.78 µM | [16] 4.26 µM | [17] 4.47 µM

CC(C)N=C(N)/N=C(\N)Nc1ccc(Cl)cc1
inactive: [4] | [5] | [19]
active: [1] 0.708 µM | [3] 2.28 µM | [17] 3.55 µM

COc1c(C)c2c(c(O)c1C/C=C(\C)CCC(=O)O)C(=O)OC2
active: [1] 3.16 µM | [2] 3.16 µM | [18] 3.16 µM | [6] 5.1 µM | [7] 3.16 µM | [8] 4.05 µM | [9] 5.1 µM | [10] 4.05 µM | [13] 6.42 µM | [14] 3.22 µM | [15] 2.51 µM | [19] 6.42 µM | [20] 6.42 µM | [16] 5.1 µM | [17] 3.55 µM

NC(=NCCCCCCN=C(N)/N=C(\N)Nc1ccc(Cl)cc1)/N=C(\N)Nc1ccc(Cl)cc1
active: [1] 1.41 µM | [2] 1 µM | [3] 1.51 µM | [4] 3.79 µM | [5] 1.51 µM | [6] 1.2 µM | [7] 0.398 µM | [8] 1.35 µM | [9] 2.13 µM | [10] 1.2 µM | [11] 1.07 µM | [12] 1.9 µM | [13] 1.69 µM | [14] 1.69 µM | [15] 1.78 µM | [19] 1.07 µM | [20] 1.07 µM | [16] 1.51 µM | [17] 2 µM

c1ccc(-c2ccc(C(c3ccccc3)n3ccnc3)cc2)cc1 (stereo unspecified)
active: [9] 6.75 µM | [11] 16.9 µM | [19] 9.53 µM | [20] 10.7 µM | [16] 12 µM | [17] 7.94 µM
inactive: [3]

CCOc1ccc(Cc2nccc3cc(OCC)c(OCC)cc23)cc1OCC
not listed: [1] | [8] | [13] | [14] | [16]
inactive: all other assays above

Oc1ccc(O)cc1
active: [14] 2.39 µM
inactive: [5] | [8] | [20]
